Records with an inconclusive call do not appear. The source made the active and inactive calls. How the source made its calls: active means hit-call score of the fitted dose curve at least 0.9, where 1 is the maximum; inconclusive means response in the unintended direction; inactive means score below 0.9.
How the values were obtained:
[1] = target: Cellular tumor antigen p53 (Homo sapiens) (UniProt P04637); assay: TOX21_p53_BLA_p2_ratio: Tox21 HCT-116 p53 Agonism Beta-lactamase Assay, Ratio, Phase 2 (AID 2283592)
Chain of Cellular tumor antigen p53 (Homo sapiens) (P04637 whole entry, looked up): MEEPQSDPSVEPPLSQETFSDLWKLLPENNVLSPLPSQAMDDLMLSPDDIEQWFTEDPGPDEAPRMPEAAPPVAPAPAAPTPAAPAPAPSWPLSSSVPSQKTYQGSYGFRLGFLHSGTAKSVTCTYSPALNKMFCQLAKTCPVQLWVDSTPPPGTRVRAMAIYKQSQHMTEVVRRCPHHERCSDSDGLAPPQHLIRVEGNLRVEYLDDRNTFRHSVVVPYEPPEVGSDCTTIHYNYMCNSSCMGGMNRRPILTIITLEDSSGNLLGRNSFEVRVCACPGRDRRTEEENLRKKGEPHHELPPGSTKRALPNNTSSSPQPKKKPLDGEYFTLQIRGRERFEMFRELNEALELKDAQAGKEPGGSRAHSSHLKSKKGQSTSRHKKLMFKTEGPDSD
Outline: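 HCT-116 cells with p53-responsive beta-lactamase reporter, 4000 cells/well, preincubated 5 h, then compound in DMSO (217-fold dilution) for 16 h at 37C. CCF4-AM substrate 2 h at room temperature; 460/530 nm emission ratio fitted upward versus DMSO.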

[2] = target: Cellular tumor antigen p53 (Homo sapiens) (UniProt P04637); assay: TOX21_p53_BLA_p3_ratio: Tox21 HCT-116 p53 Agonism Beta-lactamase Assay, Ratio, Phase 3 (AID 2283596)
Outline: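 HCT116 p53-bla cells (4000/well) given compound in DMSO (217-fold dilution) after 5 h, incubated 16 h at 37C. CCF4-AM substrate 2 h at room temperature; 460/530 nm emission ratio, gain fitted against DMSO.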

[3] = TOX21_p53_BLA_p4_viability: Viability Assessment in the Tox21 HCT-116 p53 Agonism Beta-lactamase Assay, Phase 4 (AID 2283597);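 further: hits lower the luminescence signal meaning cytotoxicity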
Outline: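 HCT-116 p53-bla cells, 4000/well, dosed after 5 h attachment and incubated 16 h at 37 °C, 5% CO2. Viability from CellTiter-Glo ATP luminescence after 30 min at room temperature, taken after the beta-lactamase read; loss of signal indicates cytotoxicity.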

[4] = target: Cellular tumor antigen p53 (Homo sapiens) (UniProt P04637); assay: TOX21_p53_BLA_p5_ratio: Tox21 HCT-116 p53 Agonism Beta-lactamase Assay, Ratio, Phase 5 (AID 2283599)
Outline: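 HCT-116 p53-bla cells (4000/well) plated 5 h, dosed with compound (217-fold DMSO dilution) for 16 h at 37 C; CCF4-AM substrate 2 h at room temperature. Activity is the 460/530 nm emission ratio (405 nm excitation), fitted in gain-of-signal direction versus DMSO.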

[5] = target: Cellular tumor antigen p53 (Homo sapiens) (UniProt P04637); assay: TOX21_p53_BLA_p4_ratio: Tox21 HCT-116 p53 Agonism Beta-lactamase Assay, Ratio, Phase 4 (AID 2283601)
Outline: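 HCT-116 p53 beta-lactamase reporter cells (4000/well) preincubated 5 h, then compound (217-fold dilution of DMSO stock) for 16 h at 37C. CCF4-AM substrate added 2 h at room temperature; 460/530 nm emission ratio fitted upward versus DMSO.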

[6] = TOX21_p53_BLA_p5_viability: Viability Assessment in the Tox21 HCT-116 p53 Agonism Beta-lactamase Assay, Phase 5 (AID 2283600)
Outline: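 HCT-116 p53 beta-lactamase reporter cells, 4000/well, were exposed to compound (pin transfer, 217-fold dilution) for 16 hours at 37C. Cellular ATP was read by CellTiter-Glo luminescence after 30 min at room temperature.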

Measured: outcome

c1ccc2c(c1)OCC(C1=NCCN1)O2 (stereo not drawn)
not listed: [6]
inactive: all other assays above

CCCCCCI
inactive: all assays above

CN(C)CCc1c[nH]c2ccc(O)cc12
inactive: [1] | [2] | [4]

C[C@]12CC[C@H]3[C@@H](CCC4=C(O)C(=O)CC[C@@H]43)[C@@H]1CC[C@@H]2OC(=O)CCC1CCCC1
inactive: [1] | [2] | [3] | [5]

Oc1ccc2c3c1O[C@H]1[C@@H](O)C=C[C@H]4[C@@H](C2)NCC[C@@]341
not listed: [6]
inactive: all other assays above

CNCC(=O)c1ccc(O)c(O)c1
inactive: [1] | [2] | [3] | [6]

COc1ccc2c(c1OC)C(=O)O[C@H]2[C@@H]1c2cc3c(cc2CCN1C)OCO3
not listed: [3]
inactive: all other assays above

CCOP(=S)(OCC)SCCl
not listed: [4]
inactive: all other assays above

C#C[C@]1(O)C=C[C@H]2[C@@H]3CCC4=CC(=O)CC[C@@H]4[C@H]3CC[C@@]21CC
not listed: [6]
inactive: all other assays above

CSSC
inactive: [1] | [2] | [6]

CCCC[n+]1cccc(C)c1
inactive: [1] | [2] | [5]
